Tested on: MST1R
Conditions: concentration: 1 μM,replicates: in singlicate; n = 1
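Also: KINOMEscan kinase panel screen.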

| Compound | %Inh |
| --- | --- |
| CCCC(=O)Nc1n[nH]c2ncccc12 [SB-601436] | 12% |
| CC(C)S(=O)(=O)N1CCN(Cc2ccc3c(c2)nc(NC(=O)c2ccsc2)n3C[C@H](O)c2ccccc2)CC1 [GW635815] | 36% |
| Cn1ccc2ncnc(Oc3ccc(NC(=O)Nc4cncc(C(F)(F)F)c4)c(Cl)c3)c21 | 0% |
| CN(c1ccc2c(c1)nc(NCc1ccc(F)cc1)n2C)c1ccnc(Nc2ccc(CS(C)(=O)=O)cc2)n1.Cl [GW813244] | 0% |
| C[C@@H](Oc1cc(-n2cnc3ccc(-c4ccncc4)cc32)sc1C(N)=O)c1ccccc1Cl [GSK483724] | 44% |
| C[C@@H]1CNc2c(sc3ccc4nc(-c5ccncc5)ccc4c23)C(=O)N1 | 18% |
| COc1cc(Nc2nccc(N3CCC(NC(=O)c4cccc(C#N)c4)C3)n2)cc(OC)c1OC (centres unmarked) [GSK1379751] | 21% |
| Cn1ccc2ncnc(Oc3ccc(NC(=O)Nc4ccnc(C(F)(F)F)c4)c(Cl)c3)c21 | 32% |
| Cn1cc(-c2cccc3c(N)c(C(N)=O)nnc23)cn1 | 24% |
| CC(=O)Nc1nc2cnc(Nc3cc(NC(=O)c4cccc(CC(C)(C)C#N)c4)ccc3C)nc2s1 | 26% |
| COc1cccc(CNC(=O)NC2CCN(c3ccnc(Nc4cc(OC)c(OC)c(OC)c4)n3)C2)c1 (centres unmarked) [GSK1379765] | 49% |
| O=C(Nc1cccc(C(F)(F)F)c1)c1cccc(Oc2ccc3nccn3n2)c1 | 3% |
| OCCn1cc(-c2cnc3nnn(Cc4ccc5ncccc5c4)c3n2)cn1 | 0% |
| Cc1cccc(-c2nc(Nc3ccncc3)c3sccc3n2)n1 [GW869641] | 0% |
| CS(=O)(=O)Nc1ccc(-c2ccnc3[nH]ccc23)cc1 [GSK993273] | 34% |
| Cn1ccc2ncnc(Oc3ccc(NC(=O)Nc4cccc(C(F)(F)F)c4)c(Cl)c3)c21 | 33% |
| O=C(Nc1n[nH]c2cc(-c3ccco3)ccc12)C1CC1 [SB-737447] | 0% |
| Cc1ccc(C(=O)Nc2ccc(Oc3ccc4nc(NC(=O)C5CC5)cn4c3)c(F)c2)c(=O)n1-c1ccccc1 | 100% |
| Cc1n[nH]c2cc(Nc3ccnc(Nc4cccc(CN5CCOCC5)c4)n3)ccc12 [GW682569] | 34% |

| Compound | %Inh |
| --- | --- |
| Cn1ccc2ncnc(Oc3ccc(NC(=O)Nc4cnn(C(C)(C)C)c4)c(Cl)c3)c21 | 10% |
| Cn1ccc2ncnc(Oc3ccc(NC(=O)Nc4cccc(C(F)(F)F)c4)c(F)c3)c21 | 19% |
| Cl.Cl.NC[C@H](CC1CCCCC1)NC(=O)c1ccc(-c2ccnc3[nH]ccc23)s1 [GSK1581428] | 26% |
| COc1cccc(C2=C(Nc3cccc(Cl)c3)C(=O)NC2=O)c1 [SB-341556] | 0% |
| C[C@@H](Oc1cc(-n2cnc3cc(-c4cnn(C)c4)ccc32)sc1C(N)=O)c1ccccc1Cl [GSK580432] | 64% |
| Cc1ccc2c(-c3ccnc(Nc4ccc(C(F)(F)F)cc4)n3)cnn2n1 [GW819776] | 0% |
| CCn1c(-c2nonc2N)nc2cncc(Br)c21 [SB-738004] | 19% |
| CCN1CCN(CCCC(=O)Nc2n[nH]c3nc(-c4ccc(O)cc4)c(Br)cc23)CC1 [SB-731579] | 17% |
| CN1CCN(CCCNc2nccc(-c3c(-c4ccc(F)cc4)nn4cc(C(N)=O)ccc34)n2)CC1 [GW622475] | 36% |
| COC(=O)c1cccc(NC(=O)NC2CCN(c3ccnc(NCc4ccc(F)cc4)n3)CC2)c1 [GSK1379860] | 31% |
| CC(=O)c1c(-c2ccncc2)[nH]c(-c2ccncc2)c1C [GW493036] | 42% |
| CN1CCN(CCNc2nc3cc(Oc4ccc(NC(=O)Nc5cc(C(F)(F)F)ccc5F)cc4)ccc3[nH]2)CC1.Cl.Cl [GW768504] | 0% |
| COc1cc2ncn(-c3cc(OCC4CCCCC4)c(C(N)=O)s3)c2cc1OC [GSK204559] | 35% |
| O=C(NCC1CC1)c1ccc(-c2cc(C(=O)NC3CC3)ccc2F)cc1 [GW810445] | 0% |
| CS(=O)c1ccc(-c2coc3ccc(-c4n[nH]c(=O)o4)cc23)cc1 (centres unmarked) | 0% |
| Cc1ccn2nc(-c3ccc(F)cc3)c(-c3ccncc3)c2c1.Cl [GW457859] | 36% |
| Cc1ccc(CC(=O)N2CCc3cc(-c4cn(C)c5ncnc(N)c45)ccc32)cc1 [GSK2634758] | 39% |
| CCOC(=O)N1CCC(n2cnc(-c3ccc(F)cc3)c2-c2ccnc(N)n2)CC1 [SB-219952] | 0% |

Tested on: T1, MST1
T1 construct: gene STK4
Conditions: concentration: 1 μM,replicates: in singlicate; n = 1

| Compound | %Inh |
| --- | --- |
| CCCC(=O)Nc1n[nH]c2ncccc12 [SB-601436] | 0% |
| CC(C)S(=O)(=O)N1CCN(Cc2ccc3c(c2)nc(NC(=O)c2ccsc2)n3C[C@H](O)c2ccccc2)CC1 [GW635815] | 5% |
| Cn1ccc2ncnc(Oc3ccc(NC(=O)Nc4cncc(C(F)(F)F)c4)c(Cl)c3)c21 | 0% |
| CN(c1ccc2c(c1)nc(NCc1ccc(F)cc1)n2C)c1ccnc(Nc2ccc(CS(C)(=O)=O)cc2)n1.Cl [GW813244] | 16% |
| C[C@@H](Oc1cc(-n2cnc3ccc(-c4ccncc4)cc32)sc1C(N)=O)c1ccccc1Cl [GSK483724] | 24% |
| C[C@@H]1CNc2c(sc3ccc4nc(-c5ccncc5)ccc4c23)C(=O)N1 | 2% |
| COc1cc(Nc2nccc(N3CCC(NC(=O)c4cccc(C#N)c4)C3)n2)cc(OC)c1OC (centres unmarked) [GSK1379751] | 0% |
| Cn1ccc2ncnc(Oc3ccc(NC(=O)Nc4ccnc(C(F)(F)F)c4)c(Cl)c3)c21 | 83% |
| Cn1cc(-c2cccc3c(N)c(C(N)=O)nnc23)cn1 | 23% |
| CC(=O)Nc1nc2cnc(Nc3cc(NC(=O)c4cccc(CC(C)(C)C#N)c4)ccc3C)nc2s1 | 5% |
| COc1cccc(CNC(=O)NC2CCN(c3ccnc(Nc4cc(OC)c(OC)c(OC)c4)n3)C2)c1 (centres unmarked) [GSK1379765] | 0% |
| O=C(Nc1cccc(C(F)(F)F)c1)c1cccc(Oc2ccc3nccn3n2)c1 | 29% |
| OCCn1cc(-c2cnc3nnn(Cc4ccc5ncccc5c4)c3n2)cn1 | 0% |
| Cc1cccc(-c2nc(Nc3ccncc3)c3sccc3n2)n1 [GW869641] | 37% |
| CS(=O)(=O)Nc1ccc(-c2ccnc3[nH]ccc23)cc1 [GSK993273] | 11% |
| Cn1ccc2ncnc(Oc3ccc(NC(=O)Nc4cccc(C(F)(F)F)c4)c(Cl)c3)c21 | 16% |
| O=C(Nc1n[nH]c2cc(-c3ccco3)ccc12)C1CC1 [SB-737447] | 0% |
| Cc1ccc(C(=O)Nc2ccc(Oc3ccc4nc(NC(=O)C5CC5)cn4c3)c(F)c2)c(=O)n1-c1ccccc1 | 47% |
| Cc1n[nH]c2cc(Nc3ccnc(Nc4cccc(CN5CCOCC5)c4)n3)ccc12 [GW682569] | 0% |

| Compound | %Inh |
| --- | --- |
| Cn1ccc2ncnc(Oc3ccc(NC(=O)Nc4cnn(C(C)(C)C)c4)c(Cl)c3)c21 | 12% |
| Cn1ccc2ncnc(Oc3ccc(NC(=O)Nc4cccc(C(F)(F)F)c4)c(F)c3)c21 | 0% |
| Cl.Cl.NC[C@H](CC1CCCCC1)NC(=O)c1ccc(-c2ccnc3[nH]ccc23)s1 [GSK1581428] | 0% |
| COc1cccc(C2=C(Nc3cccc(Cl)c3)C(=O)NC2=O)c1 [SB-341556] | 100% |
| C[C@@H](Oc1cc(-n2cnc3cc(-c4cnn(C)c4)ccc32)sc1C(N)=O)c1ccccc1Cl [GSK580432] | 88% |
| Cc1ccc2c(-c3ccnc(Nc4ccc(C(F)(F)F)cc4)n3)cnn2n1 [GW819776] | 13% |
| CCn1c(-c2nonc2N)nc2cncc(Br)c21 [SB-738004] | 0% |
| CCN1CCN(CCCC(=O)Nc2n[nH]c3nc(-c4ccc(O)cc4)c(Br)cc23)CC1 [SB-731579] | 2% |
| CN1CCN(CCCNc2nccc(-c3c(-c4ccc(F)cc4)nn4cc(C(N)=O)ccc34)n2)CC1 [GW622475] | 28% |
| COC(=O)c1cccc(NC(=O)NC2CCN(c3ccnc(NCc4ccc(F)cc4)n3)CC2)c1 [GSK1379860] | 0% |
| CC(=O)c1c(-c2ccncc2)[nH]c(-c2ccncc2)c1C [GW493036] | 11% |
| CN1CCN(CCNc2nc3cc(Oc4ccc(NC(=O)Nc5cc(C(F)(F)F)ccc5F)cc4)ccc3[nH]2)CC1.Cl.Cl [GW768504] | 16% |
| COc1cc2ncn(-c3cc(OCC4CCCCC4)c(C(N)=O)s3)c2cc1OC [GSK204559] | 11% |
| O=C(NCC1CC1)c1ccc(-c2cc(C(=O)NC3CC3)ccc2F)cc1 [GW810445] | 55% |
| CS(=O)c1ccc(-c2coc3ccc(-c4n[nH]c(=O)o4)cc23)cc1 (centres unmarked) | 0% |
| Cc1ccn2nc(-c3ccc(F)cc3)c(-c3ccncc3)c2c1.Cl [GW457859] | 0% |
| Cc1ccc(CC(=O)N2CCc3cc(-c4cn(C)c5ncnc(N)c45)ccc32)cc1 [GSK2634758] | 94.9% |
| CCOC(=O)N1CCC(n2cnc(-c3ccc(F)cc3)c2-c2ccnc(N)n2)CC1 [SB-219952] | 20% |

From article PMC5540273 (PLoS ONE, 2017)
